Bioassay records as filed in PubChem BioAssay.
In the library only some 1.9% were active in any assay of this set; here they are far more common.
Menin-MLL TR inh – menin-MLL binding inhibition, Texas Red mutant peptide; Menin + Texas Red MLL mutant peptide, fluorescence polarization; 270,000 tested, 0.23% active; O00255; Potency, µM (doses to about 61.6 µM), most hits filed as inhibitors; AID 1768; active = well fitted inhibition curve with a large enough effect in the polarisation, with a control signal flat, not every such curve was filed as active; inconclusive = small, poorly fitted or top-dose-only effect, or effect the other way, or a change in a side signal; inactive = no such curve, though single readings can be large or run the other way; the % refers to the polarisation
MLL CXXC-DNA inh – MLL CXXC-DNA interaction inhibition; Q03164; MLL-CXXC / FITC-HOXA9 DNA fluorescence polarization; Potency, µM (series often up to 115 µM), hits mostly inhibitors; 290,000 tested, 0.037% active; AID 2662; active = well fitted inhibition curve with a large enough effect in the polarisation, with a control signal flat, not every such curve was filed as active; inconclusive = small, poorly fitted or top-dose-only effect, or effect the other way, or a change in a side signal; inactive = no such curve, though single readings can be large or run the other way; the % refers to the polarisation
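Purified MLL-CXXC (added from a 7 uM solution) was preincubated 5 min at ambient with pinned compounds in 50 mM Tris-HCl pH 7.5, 50 mM NaCl, 1 mM DTT, 0.05% BSA. Fluorescein-labeled HOX-A9 DNA (50 nM solution) followed, 30 min, then polarization read.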
PINK1 expr mod – PINK1 expression modulation; PINK1 immunofluorescence, high-content cytometry, 24 h; Potency, µM (highest dose often 76.6 µM), hits mostly activators; 410,000 tested, 0.2% active; AID 624263; active = well fitted activation curve with a large enough effect; inconclusive = small, poorly fitted or top-dose-only effect; cell line not stated here; also: nearly all actives have a fitted effect of over 65% in size
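A stable cell line was treated with compounds at 5 concentrations for 24 hours, with CCCP as control. PINK1 levels and mitochondrial localization were measured by immunofluorescence with mitochondrial, cell and nuclear markers after fixation, read by laser-scanning cytometry.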
ClpP mod – qHTS Assay for Activators of ClpP | purified B. subtilis ClpP, FRET peptide cleavage, 20 min | Potency, µM (titrated, usually from 57.5 µM) | 340,000 tested, 1.9% active | AID 651965, 2013; active = well fitted falling curve with a large enough effect; inconclusive = small, poorly fitted or top-dose-only effect; inactive = no such curve, though single readings can be large or run the other way; also: the source files actives as falling curves though it sought activators and does not explain the sign; nearly all actives have a fitted effect of over 65% in size
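Buffer: 100 mM Tris/HCl pH8, 100 mM KCl, 0.05% low protease BSA, 2.5% glycerol, 0.01% Tween-20. ClpP 10 microg/mL final; 20 min RT; delta FRET normalized to ADEP and DMSO controls.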
Menin-MLL FL inh – inhibitors of human menin-MLL interaction, wild-type MLL peptide | Fluorescence polarization, fluorescein-MLL peptide displacement from menin | FP activity change, % at 61.4 µM | 290,000 tested, under 10 active | AID 1766; active = well fitted curve in the direction sought with a large enough effect in the polarisation, not every such curve was filed as active; inconclusive = small, poorly fitted or top-dose-only effect, or effect the other way, or a change in a side signal; inactive = no such curve, though single readings can be large or run the other way; the % refers to the polarisation
Epigenetic reg – derepresses silenced GFP reporter in murine cells | Potency, µM (series often up to 53.9 µM), actives largely listed as activators | murine LDR cells, GFP reporter derepression, 30 h | AID 1865 | 280,000 tested, 0.2% active; active = well fitted activation curve with a large enough effect; inconclusive = small, poorly fitted or top-dose-only effect; also: nearly all actives have a fitted effect of over 60% in size
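In this reporter-derepression format, murine cells bearing a silenced integrated CMV-GFP locus incubate with test compound (30 h, 37 C), then are washed and imaged; fluorescent objects of 20–120 um count as induced cells.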
A number is an active result; . = inactive; ? = inconclusive; / = no result shown; [ ] = dose if it differs, or a comment.

SMILES	Menin-MLL TR inh	MLL CXXC-DNA inh	PINK1 expr mod	ClpP mod	Menin-MLL FL inh	Epigenetic reg
Fc1ccc(CNc2nc(-c3ccc(Cl)cc3)cc(C(F)(F)F)n2)cc1	/	/	40µM	.	/	.
COc1ccc2cc3c(N)nn(C(=O)c4ccccc4[N+](=O)[O-])c3nc2c1	.	.	.	28.2µM	.	.
COc1cc2cc(CCOC(=O)c3ccc(C(F)(F)F)cc3)oc(=O)c2cc1OC	/	/	.	.	/	/
Cc1cccc(C(=O)N2CCOc3ccc(CN(C)Cc4cc(C5CC5)n[nH]4)cc3C2)n1	/	/	.	/	/	/
Cc1cccn2c(=O)c3cc(C#N)c(=NC(=O)c4ccncc4)n(CCCOC(C)C)c3nc12	.	.	.	.	?	.
Cc1ccc(N(C(=O)Cn2nnc3ccccc32)C(C(=O)NCc2ccco2)c2cccnc2)cc1 (stereo unspecified)	.	.	.	.	.	.
COC(=O)c1c(-n2c(C)cc(C=O)c2C)sc2c1CCCC2	28.2µM	.	/	.	.	.
Cc1nn(CC(=O)OCC(=O)NC(C)c2ccccc2)c(C)c1[N+](=O)[O-] (stereo unspecified)	.	?	.	.	.	.
CC1(C)NC(=S)NC1=S	/	/	.	.	/	/
Cc1cnc(SCC2CCCO2)nc1C1CCCN(Cc2cc3c(cc2Cl)OCO3)C1 (stereo unspecified)	/	/	.	/	/	/
CCN(CC)CCCNC(=O)c1ccc2c(c1)NC(=O)C(CS(=O)(=O)Cc1ccc(F)cc1Cl)N2 (stereo unspecified)	/	/	.	3.16µM	/	.
COc1cc(Cl)c(C)cc1N1C(=O)[C@@H]2C[C@H]1CN2Cc1ccccn1	/	/	.	/	/	/
COc1ccc2nc(C)c(C(N)=O)cc2c1	.	.	.	.	.	.
COc1ccc(-c2nc3ccccc3o2)cc1NC(=O)c1ccc(Br)o1	.	.	.	22.4µM	.	.
CCCCn1c(=NC(=O)c2cccnc2)c(C(=O)OCC)cc2c(=O)n3ccccc3nc21	.	.	.	?	.	.
Cc1onc(-c2c(F)cccc2Cl)c1C(=O)Nc1cc(S(=O)(=O)N2CCCCC2)ccc1O	/	/	16µM	.	/	/
COc1ccc(/C=N/Nc2cc(C)nc3ccc(OC)cc23)c(OC)c1	13µM	?	.	.	.	/
COc1ccc(C(=O)Oc2coc(CSc3nnc(NC(=O)c4cccs4)s3)cc2=O)cc1	?	.	.	28.2µM	.	.
CCN(CC)C(=O)Cn1c(=O)n(CCCC(=O)NCc2ccc3c(c2)OCO3)c(=O)c2sccc21	.	.	.	.	.	/
COc1ccc(Oc2c(C)oc3c(CN4CCOCC4)c(O)ccc3c2=O)cc1	.	.	.	31.6µM	.	.
O=C(CCC1CCCC1)NNC(=O)COc1ccc(Br)cc1	/	/	.	.	/	/
C=C1C=C(C)n2ncc(C(=O)NCCCCCC)c2N1	/	/	.	.	/	/
Cc1cc(=O)[nH]c2ccc([N+](=O)[O-])cc12	/	/	/	.	/	/
CCOc1ccc(-n2c(-c3ccc(OC)cc3)c[n+]3c2CCCCC3)cc1	.	.	16µM	/	.	.
c1ccc(-c2c(-c3ccccc3)n(Cc3ccco3)c3ncnc(NCCCn4ccnc4)c23)cc1	?	.	.	25µM	.	.
SMILES	Menin-MLL TR inh	MLL CXXC-DNA inh	PINK1 expr mod	ClpP mod	Menin-MLL FL inh	Epigenetic reg
CC(C)(C)C(=O)n1nc(-c2ccccc2)oc1=O	.	.	.	32µM	.	.
COc1cccc(N(C(=O)Cn2nnc3ccccc32)C(C(=O)NCc2ccco2)c2cccnc2)c1 (stereo unspecified)	.	.	.	35.5µM	.	.
CCCCn1c(N)c(N(CCOC)C(=O)c2cc(-c3ccc(OC)cc3)nc3ccccc23)c(=O)[nH]c1=O	/	/	.	11.2µM	/	/
Cc1ccccc1NC(=O)Nc1ccc2nc(N3CCN(C)CC3)cc(C)c2c1	/	/	.	.	/	.
COc1ccc(-c2coc3c(CN4CCOCC4)c(O)ccc3c2=O)cc1	.	.	.	.	.	.
N/C(=N\OC(=O)COc1ccccc1Cl)c1ccccn1	.	.	.	14µM	.	.
CCc1ccc(C(=O)c2cn(CC(=O)Nc3ccc(OC)c(Cl)c3)c3nc(C)ccc3c2=O)cc1	/	/	.	.	/	16µM
O=C(NCc1nnnn1-c1ccc(F)c(F)c1)c1ccc(S(=O)(=O)N2CCOCC2)cc1	/	/	.	35µM	/	/
CCOC(=O)c1c(C)[nH]c(C(=O)OC(C(=O)N(C)C)c2ccccc2)c1C (stereo unspecified)	/	/	.	.	/	/
COc1ccc2c(Cl)c(C(=O)NCCc3ccc(S(N)(=O)=O)cc3)sc2c1	?	.	.	14µM	.	/
Cc1ccc(CNC(=O)c2ccc(N3CCC4(CC3)CC(c3ccccc3)=NO4)c(N)c2)cc1	.	.	.	8.9µM	.	/
Cc1ccc(S(=O)(=O)N2CCCCC2CCNC(=O)C(=O)NCc2ccco2)cc1 (stereo unspecified)	/	/	.	/	/	/
Cc1ccc(OCC(=O)N2CCOCC2)cc1C	.	.	.	.	.	.
CC1=C(C#N)C(c2ccc(O)cc2)C2=C(CC(C)(C)CC2=O)N1 (stereo unspecified)	.	.	.	.	/	.
O=C(c1ccccc1-c1nc2ccccc2[nH]1)N1CCCCC1	.	.	.	28µM	.	.
Cc1ccc(NC(=O)CN(C)C(=O)C(C)OC(=O)c2ccccc2NCCO)cc1 (stereo unspecified)	/	/	.	25µM	/	/
CCCN1CNc2c(c(=O)[nH]c(=S)n2CCC(C)(C)C)C1	/	/	.	.	/	/
CC(=O)c1c(O)cc(=O)n(-c2ccccc2)c1-c1ccc(C)cc1	/	.	.	.	.	.
CC(C)(C)c1cc(NC(=O)CSc2nnc(N)s2)n(-c2ccccc2)n1	.	.	.	28.2µM	.	.
CCCCC(=O)Nc1cccc(-c2nc3ncccc3o2)c1	.	.	.	15.8µM	.	.
COc1ccc(Cl)cc1NC(=O)C/C(C)=N/NC(=O)c1ccccc1[N+](=O)[O-]	.	.	.	.	.	/
OCCOCCNc1ncnc2sc(-c3ccccc3)cc12	.	.	.	32µM	.	.
CC[n+]1c(/C=C/c2c[nH]c3ccccc23)ccc2cc(C)ccc21	?	?	.	/	?	4.47µM
CC(c1ccon1)N(C)C(=O)c1cnn(-c2ncc3c(n2)-c2ccccc2CC3)c1C1CC1 (stereo unspecified)	/	/	.	/	/	/
CC12C=C(/C=C/c3ccc(Br)cc3)C(C)(C1)[C@H](c1ccc(Br)cc1)CC2=O (stereo partly specified)	.	/	/	/	.	.
COc1ccccc1CCNc1ncnc2sc(C(=O)N3CCCCC3)c(C)c12	/	/	.	/	/	/
CCOC(=O)N(C(=O)c1ccccc1)c1ccccc1	/	/	/	.	/	/
